Compound activity: PubChem, National Center for Advancing Translational Sciences (NCATS)
Compounds with a hit are over-represented: about 3.1% of the library has one in this group of screens.
15-hLO inh = qHTS Assay for Inhibitors of 15-hLO (15-human lipoxygenase); purified 15hLO-1, xylenol orange hydroperoxide absorbance; 74,000 compounds, 1.4% hits; Potency, µM (highest dose often 57.1 µM), for the others: top-dose activity change, negative = inhibition, actives largely listed as inhibitors; further: potency means the concentration at half of the fitted maximal effect; on the % scale 0 is the no-effect control and ±100 the full control effect; nearly all actives have a fitted effect of over 55% in size
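40 nM 15hLO-1 + cpd, 15 min RT; start w/ 50 uM AA (final), 6 min RT; stop/detect w/ 200 uM XO + 300 uM Fe(II) in 50 mM H2SO4, 30 min; A573/A405. Buffer 25 mM Hepes pH 7.5, 0.01% Triton X-100. No-enzyme wells as negative control.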
Tau filament bind = qHTS Assay for Tau Filament Binding | Microtubule-associated protein tau (Homo sapiens), P10636 | recombinant tau filaments, thioflavin S fluorescence, 15 h; filaments grown with octadecylsulfate alongside compound | Potency, µM (series often up to 57.1 µM), for inactives: at the highest dose activity change, negative = inhibition | 71,000 compounds, 2% hits | AID 596, 2007;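 further: potency means the concentration at half of the fitted maximal effect; on the % scale 0 is the no-effect control and ±100 the full control effect; actives lower thioflavin S fluorescence by blocking filaments or displacing dye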
Target sequence (P10636 whole entry, looked up): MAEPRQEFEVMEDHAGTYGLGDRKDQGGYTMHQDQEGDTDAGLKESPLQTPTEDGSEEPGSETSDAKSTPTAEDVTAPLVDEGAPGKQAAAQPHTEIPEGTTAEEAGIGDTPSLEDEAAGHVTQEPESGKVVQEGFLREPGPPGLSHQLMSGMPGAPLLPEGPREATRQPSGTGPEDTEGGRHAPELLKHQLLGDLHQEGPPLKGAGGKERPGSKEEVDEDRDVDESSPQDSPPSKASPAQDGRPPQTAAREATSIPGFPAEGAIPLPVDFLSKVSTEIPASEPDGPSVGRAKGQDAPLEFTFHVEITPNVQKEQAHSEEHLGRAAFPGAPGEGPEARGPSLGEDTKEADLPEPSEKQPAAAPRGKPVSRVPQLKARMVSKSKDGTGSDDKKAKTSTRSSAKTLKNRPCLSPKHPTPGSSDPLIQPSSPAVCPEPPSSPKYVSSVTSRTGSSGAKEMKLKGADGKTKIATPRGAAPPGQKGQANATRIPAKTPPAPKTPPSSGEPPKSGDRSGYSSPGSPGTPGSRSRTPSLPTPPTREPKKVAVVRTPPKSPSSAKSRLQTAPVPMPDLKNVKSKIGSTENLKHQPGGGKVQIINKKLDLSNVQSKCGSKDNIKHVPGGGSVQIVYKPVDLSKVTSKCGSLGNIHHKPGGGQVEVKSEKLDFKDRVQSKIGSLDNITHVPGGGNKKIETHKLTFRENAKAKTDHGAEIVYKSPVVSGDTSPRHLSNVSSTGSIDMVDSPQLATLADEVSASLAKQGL
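Quantitative HTS: thioflavine S signal from ODS-induced tau filaments, excited at 450 nm, emission 510 nm. Conditions: 1 uM tau, 30 uM ODS, 15 h at 37 C, pH 7.4.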
BRCT inh red = qHTS Assay for Inhibitors of BRCT-Phosphoprotein Interaction (Red Fluorophore). BRCT-phosphopeptide binding, red fluorescence polarization. Potency, µM (series often up to 76.9 µM), without a hit: at the top dose activity change, negative = inhibition, most hits filed as inhibitors. 75,000 compounds, 0.03% hits; further: on the % scale 0 is the no-effect control and ±100 the full control effect
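Fluorescence polarization: 100 nM His-tagged BRCA1 BRCT with 100 nM TAMRA-labelled phospho-BACH1 decapeptide, phosphate buffer pH 7.3 with 150 mM NaCl, DTT, 0.01% Tween 20; 12 min RT. Binding inhibition seen as FP decrease.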
BRCT PPI green = qHTS Assay for Inhibitors of BRCT-Phosphoprotein Interaction (Green Fluorophore); 75,000 compounds, 0.05% hits; Potency, µM (doses to about 76.9 µM), for inactives: at the top dose activity change, negative = inhibition, usual class: inhibitors; Breast cancer type 1 susceptibility protein (Homo sapiens), P38398; AID 875, 2007; BRCA1 BRCT-phosphopeptide binding, green fluorescence polarization;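 further: potency means the concentration at half of the fitted maximal effect; plate controls were peptide without protein for full effect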
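Compounds were incubated for 12 min at room temperature with a complex of 100 nM fluorescein-tagged pBACH1 decapeptide and 250 nM His-tagged BRCT protein. Buffer was phosphate pH 7.3 with EDTA, DTT and Tween 20. Disruption of binding lowers the polarization signal.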
TsaE inh = qHTS Assay for Inhibitors of YjeE | Potency, µM | 71,000 compounds, 0.05% hits | purified YjeE enzyme, qHTS inhibition assay | AID 605, 2007
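Purified YjeE (10 uM) with BODIPY Texas Red-labeled ADP probe (2 uM); compounds pin-transferred, 15 min at room temperature. Binding inhibition read as decreased fluorescence polarization; ADP titration as control.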
DNA Pol III inh = qHTS Assay for Inhibitors of DNA Polymerase III Holoenzyme System; reconstituted DNA polymerase III holoenzyme replication, biochemical; Potency, µM (titrated, usually from 57.1 µM), for inactives: top-dose activity change, negative = inhibition; 71,000 compounds, 0.25% hits; further: potency means the concentration at half of the fitted maximal effect; on the % scale 0 is the no-effect control and ±100 the full control effect
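Reconstituted *E. coli* holoenzyme (0.35 nM Pol III, 1 nM beta, 154 nM SSB, 2 nM primase) was preincubated with compound for 15 min at RT. Synthesis on 1.4 nM ssM13Gori ran 35 min, then was stopped with PicoGreen/EDTA and read as dsDNA fluorescence.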
Numbers without * were called inactive; i = inactive; ? = inconclusive; . = no result given; ! = a repeat was not active; [ ] = dose if it differs, or a comment. The call rests on the fitted dose curve; in most records, active means well fitted curve in the direction sought with a large enough effect; inconclusive means small, poorly fitted or top-dose-only effect, or another doubt; inactive means no such curve, though single readings can be large; an effect the other way counts as inactive or inconclusive.

SMILES	15-hLO inh	Tau filament bind	BRCT inh red	BRCT PPI green	TsaE inh	DNA Pol III inh
COc1ccc(-c2nnc(SCCc3ccccc3)n2N)cc1	4.4%	-12.8%	-2.7%	-0.8%	i	0.4%
CCCCCCCCO	0.2%	1.2%	-1.2%	-0.3%	i	0.8%
CCNC(=O)c1cc2c(=O)n3cccc(C)c3nc2n(Cc2ccc(C)cc2)c1=N	-5.5%	1.58µM*	0.9%	-1.0%	i	-1.6%
CCC(=O)NCCC1CCc2ccc3c(c21)CCO3 (stereo not drawn)	1.8%	.	-1.1%	1.8%[3.08 µM]	.	.
CCCCn1c(SCc2ccc(C(=O)OC)o2)nc2cc(S(N)(=O)=O)ccc21	3.0%	8.8%	0.4%	-2.2%	i	-1.3%
COc1ccc(C(C(=O)NC2CCCC2)N(C(=O)c2ccco2)c2ccc3c(c2)OCO3)cc1OC (stereo not drawn)	10.3%	-9.6%	-0.9%	-5.1%	i	-2.8%
CCc1ccc(C2CC(=O)N3CN(c4ccccc4)CSC3=C2C#N)cc1 (stereo not drawn)	2.51µM*	?	-1.3%	4.2%	i	-11.0%
CCCCSc1nc2c(cc1C#N)CCC2	?	3.6%	-0.5%	1.6%	i	1.5%
O=c1c(-c2ccc(Cl)cc2)nc2cnc(N3CCNCC3)nc2n1Cc1ccc(F)cc1	-13.1%	i	-2.9%	-2.0%	i	-7.2%
Oc1cccc(C=NCc2ccccc2)c1O	5.01µM*	.	-1.0%	0.1%	.	.
Oc1ccccc1C1=Nc2nc3ccccc3n2C(c2ccccc2)C1 (stereo not drawn)	-18.3%	7.94µM*	0.7%	2.5%	i	10.7%
C=C1CC[C@H]2C(C)(C)[C@H](O)CC[C@]2(C)[C@@H]1COc1ccc2ccc(=O)oc2c1	.	?	.	.	i	-5.8%
Clc1ccc(Sc2oc(/C=N/n3cnnc3)cc2Br)cc1	-13.9%[11.4 µM]	5.01µM*	0.1%	-0.9%	i	-2.8%[11.4 µM]
O=C(Nc1cccs1)NC1CCCC1	12.6µM*	-12.3%	-0.6%	-1.5%	i	-1.9%
CCCCCc1c(C)nc(NCc2ccccc2)[nH]c1=O	-11.6%	31.6µM*	-1.8%	-0.2%	i	-0.6%
CCN[C@@H]1CN(CCCOC)S(=O)(=O)c2sc(S(N)(=O)=O)cc21	16.2%[25.6 µM]	8.0%[25.6 µM]	0.2%[34.4 µM]	-1.2%[34.4 µM]	i	2.5%[25.6 µM]
CCOC(=O)c1ccc2c(c1)C1C=CCC1C(C(=O)O)N2 (stereo not drawn)	?	?	?	-29.0%	i	15.8µM*
CN1CCN(Cc2c(O)ccc3occ(C(=O)c4ccccc4)c23)CC1	-3.1%	-18.1%	0.6%	0.2%	i	-2.9%
Cc1ccc(-n2sc3ccccc3c2=O)cc1S(=O)(=O)N1CCCCC1	0.501µM*	-11.0%	-0.4%	2.9%	?	-3.5%
CN1C2CC(OC(=O)C(CO)c3ccccc3)C[C@@H]1[C@H]1OC21 (stereo partly drawn)	-3.2%	.	-4.1%	-2.5%[3.08 µM]	.	.
Nc1nc(Cl)nc2c1ncn2[C@@H]1O[C@@H](CO)[C@@H](O)[C@H]1O	7.0%	6.2%	-0.8%	-2.9%	i	-2.2%
O=C1CCCC/C1=C\Nc1ccc(O)cc1	20µM*	-16.9%	-7.1%	0.1%	i	-11.1%
COCCn1nnnc1CN(Cc1cc2cc(OC)c(OC)cc2[nH]c1=O)C1CCCC1	?	i	0.3%	-4.8%	i	1.3%
CC(=O)c1cccc(NC(=O)CN(c2ccc(C)cc2)S(=O)(=O)c2cccc3nonc23)c1	-6.0%	3.98µM*	3.0%	17.2%	i	0.7%
COc1ccc2[nH]c(=O)c(CN(Cc3ccccc3OC)Cc3nnnn3CC3CCCO3)cc2c1 (stereo not drawn)	20µM*	96.5%	1.4%	-5.2%	i	-0.7%
